This is a sample that favours compounds with a hit; in the whole collection about 2.8% have one here.
IP6K1 inhibitor – blocks human inositol hexakisphosphate kinase 1 | IP6K1 kinase, ADP-Glo luminescence, 2 h; stronger effect = lower value | activity change, % (series mostly up to about 58 µM) | actives 0.81% (n = 140,000) | AID 1645851; in the data active means activity change below about -25%; further: on the % scale 0 is the no-effect control and ±100 the full control effect
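ADP-Glo luminescence measures ADP made by human IP6K1 during a 2 h RT reaction with ATP/IP6 (mix at 1.3 mM/130 uM); top library doses 57.5 and 19.1 uM final.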
KDM5B inhibitor – blocks human KDM5B histone demethylase activity; actives 2.6% (n = 220,000); KDM5B demethylase, FDH-coupled NADH fluorescence (FDH is formaldehyde dehydrogenase); Potency, µM (series often up to 57.7 µM), hits mostly inhibitors; active means well fitted inhibition curve with a large enough effect; inconclusive means small, poorly fitted or top-dose-only effect; inactive means no such curve, though single readings can be large or run the other way; further: potency means the concentration at half of the fitted maximal effect; 0% is about no effect; nearly all actives have a fitted effect of over 70% in size
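Measured: NADH fluorescence change, 30 min, RT. System: KDM5BΔAP 200 nM final, H3K4me3 peptide, α-KG, Fe(II), ascorbate, NAD⁺ plus FDH, pH 7.5 HEPES. Compounds: titrated, 10 min pre-incubation with enzyme.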
An asterisk follows results filed as active.

For COCc1ccc(C(=O)N[C@@H]2CCOC[C@H]2OCc2ccccc2)s1 the results were IP6K1 inhibitor -8.8 and KDM5B inhibitor inactive.
`CCOc1ccccc1NC(=O)c1nnn(-c2cccc(C(F)(F)F)c2)c1N` gave KDM5B inhibitor inactive.
O=C(c1ccc(Cl)nc1)N1CCn2c(nn(-c3ccncc3)c2=O)C1 was read as IP6K1 inhibitor -6.9 and KDM5B inhibitor inactive.
CC(=O)N[C@H]1C[C@@H](c2nc(-c3ccc4c(c3)OCO4)no2)N(C)C1 was read as IP6K1 inhibitor -13.6 and KDM5B inhibitor inactive.
`COc1ccccc1-c1ncc2c(n1)OCCN(c1cccc(C(F)(F)F)c1)C2=O` gave IP6K1 inhibitor -9.9 and KDM5B inhibitor 31.6µM*.
For O=c1cc(C(F)(F)F)c2ccc(OS(=O)(=O)c3ccc4c(c3)CCC4)cc2o1 the results were KDM5B inhibitor inactive.
`C[C@@H]1C(=O)O[C@H]2[C@H]1CC[C@@]1(C)Cc3sc(Nc4ccc(C(=O)O)cc4)nc3[C@@H](C)[C@H]21` gave IP6K1 inhibitor 15.2 and KDM5B inhibitor 35.5µM*.
O=C(NC1CCCC1)c1cc2c(F)cccc2s1 was read as KDM5B inhibitor inactive.
`COc1ccc(C(=O)NCCn2ccn3nc(-c4cccc(OC)c4)cc3c2=O)cc1` gave IP6K1 inhibitor -9.2 and KDM5B inhibitor 22.4µM*.
Screening COc1ccccc1-c1nc(C(=O)N2CCN(c3ncccn3)CC2)n2ccccc12 returned IP6K1 inhibitor -19.5 and KDM5B inhibitor inconclusive.
For O=C(Cn1ccn2nc(-c3ccc(F)cc3)c(CO)c2c1=O)Nc1ccc(Cl)cc1F the results were IP6K1 inhibitor -0.2 and KDM5B inhibitor 31.6µM*.
For CN1CCN(C(=O)C2CCCN(C3CCN(c4cc(C#N)ccn4)CC3)C2)CC1 (stereo not drawn) the results were IP6K1 inhibitor 0.3 and KDM5B inhibitor 28.2µM*.
COC[C@H]1CCCN1[C@@H]1[C@H](O)[C@H](CO)O[C@@H]1CN(Cc1cccc(Cl)c1)Cc1cccc(Cl)c1 was read as IP6K1 inhibitor 3.3 and KDM5B inhibitor inconclusive.
For CCN(CC)S(=O)(=O)N1CC=C(c2c[nH]c3cccc(C)c23)CC1 the results were KDM5B inhibitor inactive.
`COCc1nc2nccc(-c3ccc4c(c3)OCCCO4)n2n1` gave IP6K1 inhibitor 6.3 and KDM5B inhibitor 17.8µM*.
For CCc1cccc(NC(=O)COC(=O)Cc2cccc3ccccc23)c1 the results were KDM5B inhibitor inactive.
Cc1cc(C)n2nc(C(=O)OCc3cc(=O)oc4cc(C)c(C(C)C)cc34)nc2n1 was read as KDM5B inhibitor inactive.
Screening CCCc1noc(-c2cccn3c(CNC(=O)c4cc(F)ccc4Cl)nnc23)n1 returned IP6K1 inhibitor -2.6 and KDM5B inhibitor 25.1µM*.
Screening COc1ccccc1CN1CC[C@@H](CO)N(C)c2nc(C)ccc2C1 returned IP6K1 inhibitor -3.6 and KDM5B inhibitor inconclusive.
c1ccc(CN2Cc3[nH]cnc3C[C@H]2c2nc(-c3ccccc3)no2)cc1 was read as IP6K1 inhibitor -8.3 and KDM5B inhibitor inconclusive.
CCOC(=O)c1cnc2ccc(C(=O)OC)cc2c1Nc1ccc(N2CCOCC2)cc1 was read as IP6K1 inhibitor 31.4 and KDM5B inhibitor inconclusive.
For COc1ccc(-c2nccn3cc(C(=O)NCCc4cccnc4)nc23)cc1 the results were IP6K1 inhibitor 13.1 and KDM5B inhibitor 28.2µM*.
`CC(=O)c1ccc(NC(=O)N[C@H]2CO[C@H]3[C@@H]2OC[C@@H]3Nc2nccc(-c3cccs3)n2)cc1` gave IP6K1 inhibitor -4.8 and KDM5B inhibitor inconclusive.
For CCOc1ccccc1C(=O)NC1CCN(c2cc(-c3ccc(OC)cc3)[nH]n2)C1 (stereo not drawn) the results were IP6K1 inhibitor 6.9 and KDM5B inhibitor 12.6µM*.
`COc1c(Br)cc(F)cc1NC(=O)Cc1coc2cc3c(cc12)CCC3` gave KDM5B inhibitor inactive.
`O=C(CCc1ccccc1)NCc1nnc2c(-c3nc(C4CC4)no3)cccn12` gave IP6K1 inhibitor 4.3 and KDM5B inhibitor 28.2µM*.
COc1ccccc1CNC(=O)CSc1nnc(-c2ccco2)n1C was read as KDM5B inhibitor inactive.
Screening COc1ccc(CC(=O)Nc2ccc3ncnc(N4CCCCC4)c3c2)c(Cl)c1 returned IP6K1 inhibitor 4.8 and KDM5B inhibitor 31.6µM*.
Cc1ccc(Nc2ncncc2-c2nc(-c3ccccc3)no2)c(C)c1 was read as IP6K1 inhibitor 2.8 and KDM5B inhibitor inactive.
For COc1ccc(C(=O)N2CCC(N3CC4CC(C3)[C@H]3CCCC(=O)N3C4)CC2)cc1 (stereo partly drawn) the results were IP6K1 inhibitor -0.5 and KDM5B inhibitor inactive.
`COc1cc(-c2nc(-c3c(C)noc3C)cc3cc(C)oc23)ccn1` gave IP6K1 inhibitor 7.9 and KDM5B inhibitor 35.5µM*.
Screening CCc1noc(-c2cccn3c(CNC(=O)c4cc5ccccc5[nH]4)nnc23)n1 returned IP6K1 inhibitor 16.6 and KDM5B inhibitor inconclusive.
Screening COc1ccc(Cl)cc1-c1nc(-c2nnn3c2COC(c2ccc(C)cc2)C3)no1 (stereo not drawn) returned IP6K1 inhibitor -2.8 and KDM5B inhibitor inactive.
For O=C(Cn1ccn2nc(-c3ccc(F)cc3)c(CO)c2c1=O)NCc1ccccc1Br the results were IP6K1 inhibitor 0.2 and KDM5B inhibitor 22.4µM*.
Screening Cc1ccc(N2CC(c3noc(-c4ccncc4)n3)CC2=O)cc1 (stereo not drawn) returned IP6K1 inhibitor 12.8 and KDM5B inhibitor inactive.
Screening CC(C)N1CCN(c2ccc3nnc(C4CCC4)n3n2)CC1 returned IP6K1 inhibitor 5.5 and KDM5B inhibitor 28.2µM*.
COc1ncccc1-c1nccc2c(=O)cc(N(C)C3CCOCC3)oc12 was read as IP6K1 inhibitor -4.3 and KDM5B inhibitor inactive.
Nc1cc(N)nc(SCCC(=O)Nc2cccc(Cl)c2)n1 was read as KDM5B inhibitor inactive.
`O=c1c2c(n(Cc3cccnc3)n1-c1ccccc1)CN(Cc1ccccc1Cl)CC2` gave IP6K1 inhibitor 6.5 and KDM5B inhibitor inconclusive.
For Cc1oc(-c2cccs2)nc1CC(=O)Nc1ccccc1N1CCCCCC1 the results were KDM5B inhibitor inactive.
For COc1ccc(CN2Cc3cc(NC(=O)c4cc(OC)cc(OC)c4)ccc3OC(C)C2=O)cc1 (stereo not drawn) the results were IP6K1 inhibitor -12.1 and KDM5B inhibitor inconclusive.
CC(C)c1nc2ccccc2n1CC(=O)N1CC[C@](C)(O)[C@@H](O)C1 was read as IP6K1 inhibitor 4.8 and KDM5B inhibitor inactive.
`CCC(=O)Nc1ccc(-c2c(-c3cc(OC)cc(OC)c3)nn(-c3ccc(C)cc3)c2OC(C)=O)cc1` gave IP6K1 inhibitor 0.9 and KDM5B inhibitor 28.2µM*.
For COCCNC(=O)Cc1c[nH]c2ncc(-c3ccccc3)cc12 the results were IP6K1 inhibitor 18.3 and KDM5B inhibitor 39.8µM*.
For CN1CCN(c2ccc(-c3noc([C@@H]4CCCN4Cc4ccncc4)n3)cn2)CC1 the results were IP6K1 inhibitor -5.5 and KDM5B inhibitor inconclusive.
`COc1ncccc1-c1cnc2n[nH]c(-c3ccccc3)c2n1` gave IP6K1 inhibitor 16.8 and KDM5B inhibitor 35.5µM*.
`COc1ccccc1NC(=O)c1cc(S(=O)(=O)N2CCN(c3ccccc3Cl)CC2)ccc1F` gave IP6K1 inhibitor -11.1 and KDM5B inhibitor inactive.
O=C(Nc1c(-c2ccccc2)nc2sccn12)c1cccc(S(=O)(=O)N2CCOCC2)c1 was read as KDM5B inhibitor inactive.
Screening Cc1cccc(C)c1-c1cc(C(=O)NC2CC2)c2cnn(C)c2n1 returned IP6K1 inhibitor 0.6 and KDM5B inhibitor inconclusive.
